Measured values reported in PubChem BioAssay (EPA / NIEHS).
Values joined by “and” are separate entries in the source; they are usually repeats but may differ in a detail not shown here. Equal entries are not always repeated. Some structures have more than one record in an assay (separate samples or runs), and their calls can disagree. Active and inactive are the calls of the source. The calls were made as follows: active = hit-call score of the fitted dose curve at least 0.9, where 1 is the maximum; inactive = score below 0.9.

Legend:
[1] = ATG_E_Box_CIS: Attagene CIS-FACTORIAL HepG2 Assay for human Enhancer Box (E-box) (AID 2282936); conditions: HepG2 E-box cis-reporter transcription, actives raise or lower the signal
How it was run: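 First, HepG2 cells receive multiple cis-regulated reporter constructs by transient transfection. Next, chemicals are applied for 24 h. Finally, reporter mRNA is quantified via RT-PCR and capillary electrophoresis, with DMSO as baseline.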

[2] = ATG_M_61_CIS: Attagene CIS-FACTORIAL HepG2 Assay for M61 Transcription Factor (Internal Marker) (AID 2282937); conditions: HepG2 Attagene CIS-FACTORIAL M61 internal marker reporter; actives raise or lower the signal
How it was run: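 Background-control endpoint: HepG2 cells with cis-regulated reporter constructs, 24 h exposure, reporter mRNA detected via fluorescent primer extension and capillary electrophoresis; values from bidirectional fitting with DMSO baseline.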

[3] = ATG_EGR_CIS: Attagene CIS-FACTORIAL HepG2 Assay for human Early Growth Response 1 (EGR1) (AID 2282938); conditions: HepG2 Attagene CIS-FACTORIAL EGR reporter mRNA; actives raise or lower the signal
How it was run: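 Endpoint derived by bidirectional fitting versus DMSO vehicle. Method: cis-promoter reporter units transfected into HepG2, 24 h dosing, RNA isolation, RT-PCR with 6-FAM primer extension and HpaI digestion, then capillary electrophoresis fluorescence detection.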

[4] = ATG_M_19_CIS: Attagene CIS-FACTORIAL HepG2 Assay for M19 Transcription Factor (Internal Marker) (AID 2282939); conditions: HepG2 Attagene CIS-FACTORIAL M19 internal marker reporter; actives raise or lower the signal
How it was run: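 HepG2, MRTU transient transfection, 24 h dosing. Total RNA → RT-PCR → 6-FAM primer extension → HpaI digest → CE fluorescence. Bidirectional curve fit, DMSO negative control.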

[5] = ATG_Ets_CIS: Attagene CIS-FACTORIAL HepG2 Assay for human Erythroblast Transformation Specific (ETS) (AID 2282941); conditions: HepG2 ETS cis-reporter transcription, actives raise or lower the signal
How it was run: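 Human HepG2 hepatoma cells were transiently transfected with promoter-driven reporter constructs and treated for 24 hours. Reporter transcripts were quantified by RT-PCR with fluorescent primer extension; bidirectional curve fitting used DMSO as reference.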

[6] = target: Hepatocyte nuclear factor 3-beta (Homo sapiens) (UniProt Q9Y261); experiment: ATG_FoxA2_CIS: Attagene CIS-FACTORIAL HepG2 Assay for human Forkhead box A2 (FOXA2) (AID 2282942); conditions: HepG2 cis-reporter transcription factor activity, 24 h; actives raise or lower the signal
How it was run: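 Measured: reporter mRNA induction or loss in HepG2 transiently carrying multiple cis-regulated reporter units, 24 h after dosing. Quantified by RT-PCR plus capillary electrophoresis, normalised to DMSO.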

[7] = ATG_FoxO_CIS: Attagene CIS-FACTORIAL HepG2 Assay for human Forkhead box O (FoxO) (AID 2282943); conditions: HepG2 Attagene cis-reporter, FoxO element, mRNA; actives raise or lower the signal
How it was run: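 Transfected HepG2 reporter cells exposed to test chemical for 24 h; reporter RNA measured by reverse transcription, PCR and fluorescent capillary electrophoresis; curves fitted for increases and decreases against DMSO.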

[8] = ATG_GATA_CIS: Attagene CIS-FACTORIAL HepG2 Assay for human GATA Binding Protein (AID 2282944); conditions: HepG2 GATA cis-element reporter, Attagene multiplex mRNA; actives raise or lower the signal
How it was run: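 Cells: HepG2, transiently transfected with cis-regulated reporter transcription units. Exposure: 24 h. Detection: RT-PCR plus capillary electrophoresis of FAM-labeled fragments. Analysis: bidirectional, DMSO as baseline.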

[9] = ATG_GLI_CIS: Attagene CIS-FACTORIAL HepG2 Assay for human Zinc Finger Protein GLI1 (AID 2282945); conditions: HepG2, Attagene cis-factorial reporter mRNA, GLI element; actives raise or lower the signal
How it was run: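 Transiently transfected HepG2 cells report endogenous transcription factor activity via cis-element-driven reporter units. After 24 h compound exposure, reporter mRNA was measured by RT-PCR with capillary electrophoresis; bidirectional fitting against DMSO baseline.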

[10] = ATG_ISRE_CIS: Attagene CIS-FACTORIAL HepG2 Assay for human Interferon Regulatory Factor 1 (IRF1) binding to an Interferon-Stimulated Response Element (ISRE) (AID 2282948); conditions: HepG2 ISRE cis-reporter (Attagene), mRNA transcription readout; actives raise or lower the signal
How it was run: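 Cell-based cis-reporter assay; HepG2; 24 h exposure; reporter mRNA by RT-PCR plus capillary electrophoresis fluorescence; activity in either direction scored relative to DMSO.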

[11] = ATG_M_32_CIS: Attagene CIS-FACTORIAL HepG2 Assay for M32 Transcription Factor (Internal Marker) (AID 2282949); conditions: HepG2 Attagene cis-factorial M32 reporter, mRNA; actives raise or lower the signal;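 also: background control marker of the multiplexed CIS panel rather than a real target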
How it was run: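 Internal background marker read-out: RT-PCR/capillary electrophoresis fluorescence of reporter transcripts from transiently transfected HepG2 cells after 24 h chemical exposure. Activity fitted bidirectionally relative to DMSO negative control.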

[12] = ATG_M_06_CIS: Attagene CIS-FACTORIAL HepG2 Assay for M06 Transcription Factor (Internal Marker) (AID 2282950); conditions: HepG2 Attagene CIS-FACTORIAL M06 internal marker reporter; actives raise or lower the signal
How it was run: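 Measured 24 h post-dosing in transiently transfected HepG2 cells, this internal-marker endpoint reports reporter mRNA via RT-PCR with fluorescent primer extension and capillary electrophoresis. DMSO served as negative control and baseline for bidirectional fitting.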

[13] = target: Hepatocyte nuclear factor 6 (Homo sapiens) (UniProt Q9UBC0); experiment: ATG_HNF6_CIS: Attagene CIS-FACTORIAL HepG2 Assay for human Hepatocyte Nuclear Factor 6 (HNF6) (AID 2282952); conditions: HepG2 Attagene cis-factorial HNF6 reporter transcription; actives raise or lower the signal
How it was run: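 Reporter mRNA induction or loss in HepG2 after 24 h exposure; transient cis-MRTU transfection; fragments quantified by capillary electrophoresis; bidirectional analysis, DMSO as negative control.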

[14] = target: Heat shock factor protein 1 (Homo sapiens) (UniProt Q00613); experiment: ATG_HSE_CIS: Attagene CIS-FACTORIAL HepG2 Assay for human Heat Shock Transcription Factor 1 (HSE) (AID 2282953); conditions: HepG2 HSE cis-reporter, Attagene RNA transcription; actives raise or lower the signal
How it was run: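 Reporter mRNA induction in HepG2 is measured 24 h after dosing, using transiently transfected multiplexed cis-regulated reporter units. Signal comes from capillary electrophoresis of labelled RT-PCR products, with DMSO as negative control.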

[15] = ATG_MRE_CIS: Attagene CIS-FACTORIAL HepG2 Assay for human Metal Responsive Element (MRE) (AID 2282954); conditions: HepG2 MRE cis-reporter transcription, Attagene multiplex; actives raise or lower the signal
How it was run: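 Fluorescent reporter fragments separated by capillary electrophoresis give mRNA induction for the MRE unit after 24 h treatment of transfected HepG2 cells. Endogenous transcription-factor activity is read; DMSO serves as negative control and baseline.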

[16] = ATG_PBREM_CIS: Attagene CIS-FACTORIAL HepG2 Assay for human Phenobarbital-responsive Enhancer Module (PBREM) (AID 2282955); conditions: HepG2 PBREM cis-reporter, Attagene multiplexed transcription; actives raise or lower the signal
How it was run: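 Transfected liver-derived HepG2 cells exposed 24 h; PBREM reporter transcript quantified via RT-PCR and capillary electrophoresis, with activity in either direction referenced to DMSO.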

[17] = target: Paired box protein Pax-6 (Homo sapiens) (UniProt P26367); experiment: ATG_Pax6_CIS: Attagene CIS-FACTORIAL HepG2 Assay for human Paired Box 6 (PAX6) (AID 2282956); conditions: HepG2 CIS-FACTORIAL PAX6 reporter transcription, RNA readout; actives raise or lower the signal
How it was run: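 Multiplexed cis-reporter HepG2 system; 24 h treatment; reporter mRNA read by RT-PCR/CE fluorescence; bidirectional fit vs DMSO.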

[18] = target: Bile acid receptor (Homo sapiens) (UniProt Q96RI1); experiment: ATG_IR1_CIS: Attagene CIS-FACTORIAL HepG2 Assay for human Nuclear Receptor Subfamily 1 Group H Member 4 (NR1H4), IR1 submotif (AID 2282946); conditions: IR1 reporter transcription, actives raise or lower the signal
How it was run: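 HepG2 cells transiently transfected with multiple cis-promoter-driven reporter units to measure endogenous transcription factor activity; 24 h exposure. Reporter mRNA read by RT-PCR, FAM labelling, HpaI digestion and capillary electrophoresis. Bidirectional fit versus DMSO.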

[19] = ATG_GRE_CIS: Attagene CIS-FACTORIAL HepG2 Assay for human Glucocorticoid Response Elements (GRE) (AID 2282947); conditions: HepG2 GRE cis-reporter, Attagene multiplex mRNA; actives raise or lower the signal
How it was run: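 Endogenous transcription factor activity is read through cis-element reporter constructs transiently transfected into HepG2 cells. After 24 h treatment, labelled RT-PCR products are resolved by capillary electrophoresis; DMSO sets baseline for bidirectional curve fitting.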

[20] = target: Hypoxia-inducible factor 1-alpha (Homo sapiens) (UniProt Q16665); experiment: ATG_HIF1a_CIS: Attagene CIS-FACTORIAL HepG2 Assay for human Hypoxia Inducible Factor 1 (HIF1A) (AID 2282951); conditions: HepG2 Attagene cis-factorial HIF1a reporter transcription; actives raise or lower the signal
How it was run: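 Dosed 24 h, transfected HepG2 cells yielded total RNA whose reporter transcripts were RT-PCR-amplified and sized by capillary electrophoresis using fluorescent labelling; DMSO defined baseline, with gain and loss of signal both fitted.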

Measured: AC50

Hepatocyte nuclear factor 3-beta (Homo sapiens), sequence (Q9Y261 whole entry, looked up): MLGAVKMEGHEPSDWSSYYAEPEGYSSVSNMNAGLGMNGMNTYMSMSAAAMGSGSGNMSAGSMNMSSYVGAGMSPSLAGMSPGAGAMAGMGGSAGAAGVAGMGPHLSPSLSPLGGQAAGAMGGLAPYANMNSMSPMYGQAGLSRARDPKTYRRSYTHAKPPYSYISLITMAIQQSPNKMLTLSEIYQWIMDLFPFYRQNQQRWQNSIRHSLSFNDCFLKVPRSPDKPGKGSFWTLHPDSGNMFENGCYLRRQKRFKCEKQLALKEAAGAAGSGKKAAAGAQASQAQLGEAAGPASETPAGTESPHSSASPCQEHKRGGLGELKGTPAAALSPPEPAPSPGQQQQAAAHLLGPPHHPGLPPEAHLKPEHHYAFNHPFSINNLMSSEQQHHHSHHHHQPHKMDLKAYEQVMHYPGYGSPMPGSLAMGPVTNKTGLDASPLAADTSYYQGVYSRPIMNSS
Paired box protein Pax-6 (Homo sapiens), sequence (P26367 whole entry, looked up): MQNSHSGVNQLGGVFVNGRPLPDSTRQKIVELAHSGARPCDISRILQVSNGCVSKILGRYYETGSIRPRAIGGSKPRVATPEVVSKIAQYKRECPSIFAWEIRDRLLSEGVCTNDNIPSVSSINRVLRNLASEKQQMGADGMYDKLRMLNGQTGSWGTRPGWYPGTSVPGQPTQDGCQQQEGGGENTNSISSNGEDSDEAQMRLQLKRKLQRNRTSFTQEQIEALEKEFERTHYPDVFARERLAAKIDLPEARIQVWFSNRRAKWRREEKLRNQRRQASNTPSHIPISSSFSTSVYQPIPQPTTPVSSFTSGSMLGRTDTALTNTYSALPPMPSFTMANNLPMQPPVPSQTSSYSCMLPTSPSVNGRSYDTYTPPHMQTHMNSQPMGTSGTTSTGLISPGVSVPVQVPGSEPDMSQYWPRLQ
Hepatocyte nuclear factor 6 (Homo sapiens), sequence (Q9UBC0 whole entry, looked up, the tested form may be a part): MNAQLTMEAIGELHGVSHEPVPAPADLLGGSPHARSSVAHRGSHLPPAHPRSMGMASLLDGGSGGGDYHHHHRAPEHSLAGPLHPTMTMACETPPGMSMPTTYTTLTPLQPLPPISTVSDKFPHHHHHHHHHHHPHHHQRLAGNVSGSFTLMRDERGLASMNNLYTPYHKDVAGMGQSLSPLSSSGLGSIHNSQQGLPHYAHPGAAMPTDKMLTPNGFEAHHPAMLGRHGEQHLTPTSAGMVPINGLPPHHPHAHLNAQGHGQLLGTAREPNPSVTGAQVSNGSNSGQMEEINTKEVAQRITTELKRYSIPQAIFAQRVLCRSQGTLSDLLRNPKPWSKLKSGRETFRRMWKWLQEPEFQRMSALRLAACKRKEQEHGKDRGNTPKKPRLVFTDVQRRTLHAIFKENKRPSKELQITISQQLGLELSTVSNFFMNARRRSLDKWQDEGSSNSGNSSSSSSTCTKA
Bile acid receptor (Homo sapiens), sequence (Q96RI1 whole entry, looked up): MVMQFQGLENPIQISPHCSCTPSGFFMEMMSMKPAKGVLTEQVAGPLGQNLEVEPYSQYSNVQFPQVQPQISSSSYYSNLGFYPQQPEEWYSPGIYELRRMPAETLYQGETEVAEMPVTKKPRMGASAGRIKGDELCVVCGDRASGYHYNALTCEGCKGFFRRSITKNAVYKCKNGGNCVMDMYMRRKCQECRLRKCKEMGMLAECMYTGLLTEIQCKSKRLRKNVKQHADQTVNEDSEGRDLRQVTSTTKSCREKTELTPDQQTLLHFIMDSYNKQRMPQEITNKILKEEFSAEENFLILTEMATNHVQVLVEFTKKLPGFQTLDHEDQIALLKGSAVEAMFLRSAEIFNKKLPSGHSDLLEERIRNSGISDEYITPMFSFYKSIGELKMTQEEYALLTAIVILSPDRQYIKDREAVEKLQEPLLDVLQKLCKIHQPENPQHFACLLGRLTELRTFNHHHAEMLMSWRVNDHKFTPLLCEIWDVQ
Heat shock factor protein 1 (Homo sapiens), sequence (Q00613 whole entry, looked up): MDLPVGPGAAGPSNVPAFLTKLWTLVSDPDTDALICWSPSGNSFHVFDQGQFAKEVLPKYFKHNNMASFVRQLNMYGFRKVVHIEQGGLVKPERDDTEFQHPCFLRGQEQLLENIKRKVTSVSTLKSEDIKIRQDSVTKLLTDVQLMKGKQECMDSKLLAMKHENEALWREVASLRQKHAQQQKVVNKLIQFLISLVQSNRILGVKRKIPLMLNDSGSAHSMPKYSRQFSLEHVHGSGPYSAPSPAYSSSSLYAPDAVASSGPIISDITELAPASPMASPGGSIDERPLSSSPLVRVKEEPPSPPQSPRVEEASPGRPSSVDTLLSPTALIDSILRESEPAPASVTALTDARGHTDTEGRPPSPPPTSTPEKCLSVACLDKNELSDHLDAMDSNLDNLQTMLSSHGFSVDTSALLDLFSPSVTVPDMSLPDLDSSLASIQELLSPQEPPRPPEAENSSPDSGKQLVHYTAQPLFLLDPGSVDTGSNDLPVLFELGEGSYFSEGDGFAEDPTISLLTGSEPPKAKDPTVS
Hypoxia-inducible factor 1-alpha (Homo sapiens), sequence (Q16665 whole entry, looked up): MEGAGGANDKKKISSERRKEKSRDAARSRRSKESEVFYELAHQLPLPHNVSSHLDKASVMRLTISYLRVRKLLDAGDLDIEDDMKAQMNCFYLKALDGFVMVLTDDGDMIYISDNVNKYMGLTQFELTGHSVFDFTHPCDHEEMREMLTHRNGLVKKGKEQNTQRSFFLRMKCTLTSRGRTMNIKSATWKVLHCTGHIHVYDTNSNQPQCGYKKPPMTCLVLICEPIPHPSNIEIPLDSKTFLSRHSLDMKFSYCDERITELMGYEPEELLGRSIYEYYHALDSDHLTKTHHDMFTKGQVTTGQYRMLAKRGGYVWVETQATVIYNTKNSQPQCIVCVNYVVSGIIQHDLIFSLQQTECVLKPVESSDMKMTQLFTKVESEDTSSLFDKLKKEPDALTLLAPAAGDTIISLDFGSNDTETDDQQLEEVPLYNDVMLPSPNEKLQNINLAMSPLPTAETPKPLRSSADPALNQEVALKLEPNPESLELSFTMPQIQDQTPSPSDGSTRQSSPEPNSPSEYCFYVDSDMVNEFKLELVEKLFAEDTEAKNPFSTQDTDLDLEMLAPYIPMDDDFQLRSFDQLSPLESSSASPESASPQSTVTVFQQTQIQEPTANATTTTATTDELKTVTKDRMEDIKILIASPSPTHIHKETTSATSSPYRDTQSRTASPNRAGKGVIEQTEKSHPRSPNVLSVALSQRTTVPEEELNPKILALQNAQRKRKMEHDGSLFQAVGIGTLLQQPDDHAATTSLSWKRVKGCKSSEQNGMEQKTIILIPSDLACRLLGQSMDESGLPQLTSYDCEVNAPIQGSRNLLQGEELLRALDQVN

Cc1ccc(N)cc1
not listed: [18] | [19] | [20]
inactive: all other assays above

C[C@]12C=CC3=C4CCC(=O)C=C4CC[C@H]3[C@@H]1CC[C@@H]2O
active: [3] 25.3 µM | [5] 31.8 µM and 30 µM | [7] 30.2 µM | [18] 760 nM and 26.7 µM and 26.8 µM | [10] 59.8 µM [middle of 4 runs] | [15] 100 µM and 44.5 µM and 52.5 µM | [17] 34.2 µM
inactive: [1] | [2] | [3] | [5] | [6] | [7] | [8] | [9] | [18] | [10] | [11] | [12] | [13] | [14] | [15] | [16] | [17]

CCN(CC)CCO
not listed: [18]
inactive: all other assays above
